Lassa entry inh: inhibitors of Lassa virus binding or cell entry; Lassa virus pseudotype entry inhibition, cell reporter; Potency, µM (top dose mostly 37.9 µM), for inactives: at the top dose activity change, negative = inhibition, usual class: inhibitors; 1.2% of 300,000 active; AID 540256; calls by dose curve; tested in HEK293 cells; also: potency is read from the fitted curve at half-maximal effect; nearly all actives have a fitted effect of over 50% in size
HCMV inh: blocks human cytomegalovirus replication. HFF cells, HCMV-luciferase reporter, 72 h; active compounds read low. activity change, negative = inhibition, % at 57.5 µM. 4.5% of 410,000 active; in the data active = activity change below about -60%; inconclusive = no clear call, values can overlap the other calls; inactive = above about -39%
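Compounds were evaluated in HFFs infected with an HCMV luciferase reporter virus (MOI 1 PFU/cell). Luciferase in lysates collected 72 h post infection served as the replication measure.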
HCV inhibitor: blocks hepatitis C virus. Huh7.5.1 HCVcc-Cre infection, luciferase reporter, 44 h. Potency, µM (top dose mostly 41.8 µM), for the others: top-dose activity change, negative = inhibition, usual class: inhibitors. 3.4% of 340,000 active. AID 651820; active = well fitted inhibition curve with a large enough effect; inconclusive = small, poorly fitted or top-dose-only effect, or another doubt; inactive = no such curve, though single readings can be large or run the other way; also: potency is read from the fitted curve at half-maximal effect
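1,000 cells/well; 4 h culture; + compound; + HCVcc-Cre (~0.5 moi); 44 h; luciferase substrate, RT 15 min; read 15 sec.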
VACV Venus inh: inhibitors of vaccinia virus (Venus reporter); 0.46% of 330,000 active; Vaccinia virus Venus reporter expression, fluorescence; Potency, µM (highest dose often 36.5 µM), for inactives: top-dose activity change, negative = inhibition, most hits filed as inhibitors; calls by dose curve; tested in A549 cells; also: potency is read from the fitted curve at half-maximal effect; nearly all actives have a fitted effect of over 30% in size
Marburg entry inh: Marburg virus entry inhibition. Potency, µM (titrated, usually from 37.8 µM), without a hit: top-dose activity change, negative = inhibition, actives largely listed as inhibitors. Marburg virus pseudotyped entry inhibition, cell reporter. AID 540276. 1.8% of 300,000 active; calls by dose curve; tested in HEK293 cells; also: potency is read from the fitted curve at half-maximal effect
Vaccinia mCherry: inhibitors of vaccinia virus infection (mCherry reporter signal). Vaccinia virus mCherry reporter infection, fluorescence. Potency, µM (doses to about 36.5 µM), for the others: at the top dose activity change, negative = inhibition, hits mostly inhibitors. 0.63% of 310,000 active; calls by dose curve; tested in A549 cells; also: potency is read from the fitted curve at half-maximal effect; nearly all actives have a fitted effect of over 35% in size
The depositor's hits bear a star; i = inactive; ? = inconclusive; . = not tested or not shown; [ ] = dose if it differs, or a comment. Only some compounds are listed: those with a hit (about 7.8% of all), similar ones and a draw of the others. % is scaled to controls: 0 for no effect and ±100 for the full control effect.

SMILES	Lassa entry inh	HCMV inh	HCV inhibitor	VACV Venus inh	Marburg entry inh	Vaccinia mCherry
COc1cc(C(=O)Nc2ccc(NC(=O)c3cccc(Cl)c3)nc2)cc(OC)c1OC	?	-35	4µM*	-18%	?	?
COCCNC(=O)/C(C#N)=C/c1cccc(/C=C(\C#N)C(=O)NCCOC)c1	?	-68*	10µM*	1%	?	-6%
COC(=O)c1c(OCc2cccnc2)cc(=O)n2c1CCN(C(=O)c1ccc(OC)c(F)c1)CC2	.	.	.	-11%	.	i
CC(C)c1nn2c(=O)cc(COC(=O)c3cccc(NC(=O)COc4ccc(F)cc4)c3)nc2s1	6%[46.1 µM]	158	.	-6%	.	-9%
CC(=O)O[C@@]12CO[C@@H]1C[C@H](OC1OCC(O)C(O)C1O)[C@@]1(C)C(=O)[C@H](O)C3=C(C)[C@@H](OC(=O)[C@H](O)[C@@H](NC(=O)c4ccccc4)c4ccccc4)C[C@@](O)([C@@H](OC(=O)c4ccccc4)C12)C3(C)C (stereo partly specified)	.	-25	-6%	-15%	.	-23%
Cc1cc2c(c(=O)o1)[C@H](Cc1ccccc1)C(C#N)=C(N)O2	.	.	.	.	19%[46.1 µM]	.
Cc1ccc(NC(=O)C2CCN(c3ncnc4c3nc3n4CCCCC3)CC2)nc1	.	-91*	13µM*	.	.	.
O=C(OCC1OC(n2cnc3c(N(C(=O)c4ccccc4)C(=O)c4ccccc4)ncnc32)C(O)C1F)c1ccccc1 (stereo unspecified)	13µM*	5	5%	?	-9%	?
O=C(NCCc1ccccn1)C1CC12CCN(C(=O)c1cccc(C(F)(F)F)c1)CC2 (stereo unspecified)	.	.	.	-5%	.	-12%
Clc1cccc(-c2cc3nc4c(c(N5CCN(c6cnccn6)CC5)n3n2)CCCC4)c1	25%	-26	7%	-28%	27%	.
CN(C)c1ccc(/C=C2\Cc3ccccc3C2=O)cc1	.	.	.	41%	.	-13%
CC(C)CON=C1C[C@@H](O)[C@@H](O)[C@@H]2[C@H]3C(=O)N(C[C@@H]4CCCO4)C(=O)[C@@H]3CC[C@@H]12	.	.	.	.	10%[14.2 µM]	.
COc1ccc(C(=O)NCc2cc(C)nc3ccccc23)cc1	?	-24	16µM*	.	?	.
CCS(=O)(=O)c1oc(-c2ccc(F)cc2)nc1S(=O)(=O)c1ccccc1	?	-99*	.	?	?	?
O=C(CN(C(=O)c1nsc(Cl)c1Cl)c1ccc(F)cc1)NC1CCCC1	5%	17	6%	-8%	?	-14%
OB(O)c1ccc(B(O)O)cc1	.	.	.	-13%	.	-2%
CCc1ccc(NC(=O)C2CCCN2S(=O)(=O)c2ccc3c(c2)CCCC(=O)N3)cc1 (stereo unspecified)	-10%[46.1 µM]	-34	.	-17%	.	-26%
COC(=O)N[C@@H](/C=C/c1ccccc1)C[N+](=O)[O-]	.	.	.	.	7%[14.2 µM]	.
CCOc1ccc(NC(=O)Cn2cc(C(=O)c3ccco3)c3ccccc32)cc1	2%[46.1 µM]	5	-4%	-1%	22%[46.1 µM]	0%
N#Cc1cc2ccncc2c2ccccc12	.	-39	.	-8%	.	i
COc1ccc(NC(=O)C(Cl)=C(Cl)Cl)cn1	?	0	10µM*	-3%	?	-15%
O=C(N/N=C/c1cc(Cl)ccc1O)c1ccccc1Br	.	-100*	?	.	.	.
CN(Cc1ccccc1N1CCCC1)C(=O)c1cc2cc(Cl)ccc2o1	.	-6	11µM*	.	.	.
Cn1cc(CN2CCOc3ccc(C(O)C4CCCCC4)cc3C2)cn1 (stereo unspecified)	.	.	.	-10%	.	-6%
CCN(CC)c1ccc(/C=N/NC(=O)c2cccc(S(=O)(=O)Nc3ccccc3OC)c2)c(O)c1	0.32µM*	-103*	10µM*	?	5.6µM*	2.5µM*
COc1ccc(O[C@@H]2[C@H](O)CO[C@H]2/C=C/C#Cc2ccccc2)cc1	.	.	.	.	8%[14.2 µM]	.
O=C(Cc1ccc(OCCCCc2ccccc2)cc1)NO	.	.	.	-16%	.	-21%
COc1cc2c(cc1OC)C(COc1ccc(C(C)C)cc1)N(C(=O)c1ccc(S(=O)(=O)N3CCCC3)cc1)CC2 (stereo unspecified)	-22%[46.1 µM]	-2	.	-6%	.	5%
O=C(Nc1ccc(F)cc1)Nc1cccc(Br)c1	.	-88*	-27%	.	.	.
